Laboratory results published in the supplement of paper PMC6897291.

System: RIVA
Experiment: growth inhibition by drug plus 177Lu-lilotomab satetraxetan (1 - RLU/untreated control) (fraction); higher = stronger inhibition
Conditions: 177Lu-lilotomab satetraxetan 0.5 ug/ml
Procedure: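 RIVA (RI-1) ABC-DLBCL cells were pretreated or not for 18 h with 0.5 ug/ml 177Lu-lilotomab satetraxetan (600 MBq/mg), washed and seeded (3000 cells/well) on 384-well plates pre-printed with the Selleck Cambridge Cancer Compound library. Viability was read by RealTime-Glo luminescence on days 3-6 after seeding. Effect = 1 - RLU/mean RLU of the 48 untreated no-drug control wells per plate; Bliss score = (M-E)/(1-Fa).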

Compound | growth inhibition by drug plus 177Lu-lilotomab satetraxetan (10 nM, time (day): 3) | growth inhibition by drug plus 177Lu-lilotomab satetraxetan (10 nM, time (day): 4) | growth inhibition by drug plus 177Lu-lilotomab satetraxetan (10 nM, time (day): 5) | growth inhibition by drug plus 177Lu-lilotomab satetraxetan (10 nM, time (day): 6) | growth inhibition by drug plus 177Lu-lilotomab satetraxetan (100 nM, time (day): 3) | growth inhibition by drug plus 177Lu-lilotomab satetraxetan (100 nM, time (day): 4) | growth inhibition by drug plus 177Lu-lilotomab satetraxetan (100 nM, time (day): 5) | growth inhibition by drug plus 177Lu-lilotomab satetraxetan (100 nM, time (day): 6)
N#Cc1ccc(NC(=O)Nc2ccccc2Br)c2n[nH]nc12 | 0.534 | 0.601 | 0.605 | 0.619 | 0.463 | 0.528 | 0.544 | 0.542
O=C(NCCCNc1nc(Nc2cccc(NC(=O)N3CCCC3)c2)ncc1I)c1cccs1 | 0.795 | 0.787 | 0.812 | 0.838 | 0.547 | 0.558 | 0.603 | 0.64
CO[C@H]1C[C@@H]2CC[C@@H](C)[C@@](O)(O2)C(=O)C(=O)N2CCCC[C@H]2C(=O)O[C@H]([C@H](C)C[C@@H]2CC[C@@H](O)[C@H](OC)C2)CC(=O)[C@H](C)/C=C(\C)[C@@H](O)[C@@H](OC)C(=O)[C@H](C)C[C@H](C)/C=C/C=C/C=C/1C [Rapamycin (Sirolimus)] | 0.839 | 0.875 | 0.88 | 0.873 | 0.829 | 0.867 | 0.88 | 0.878
COc1ccc(C2=N[C@@H](c3ccc(Cl)cc3)[C@@H](c3ccc(Cl)cc3)N2C(=O)N2CCNC(=O)C2)c(OC(C)C)c1 [Nutlin-3] | 0.386 | 0.472 | 0.502 | 0.521 | 0.328 | 0.467 | 0.479 | 0.496
Oc1cccc(-c2nc(N3CCOCC3)c3oc4ncccc4c3n2)c1 | 0.54 | 0.556 | 0.562 | 0.572 | 0.837 | 0.831 | 0.827 | 0.824
